The values that follow come from PubChem BioAssay.

Test [1] concerns the target Voltage-gated inwardly rectifying potassium channel KCNH2 (Homo sapiens) (UniProt Q12809). Description: hERG block by Kir2.1 inhibitor candidates – cell-based, thallium flux, counter-screen for Kir2.1 inhibitor project (AID 2236).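 Also: host cells are CHO cells stably expressing hERG.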 As to conditions: hERG-expressing cells, at 10 µM, hits give high values.
In test [2] the target is Potassium channel subfamily K member 9 (Homo sapiens) (UniProt Q9NPC2). Put plainly: human KCNK9 potassium channel blockers – cell-based, selectivity assay for Kir2.1 inhibitor project (AID 2329). As to conditions: KCNK9-expressing cells, ion flux inhibition; at 10 µM; hits give high values.
Test [3] concerns the target Short transient receptor potential channel 4 (Mus musculus) (UniProt Q9QUQ5). Put plainly: DAMGO-gated TRPC4 membrane potential modulation – cell-based, second specificity screen, HEK293 TRPC4/mu-opioid, selectivity assay for TRPC6 inhibitor project, confirmation (AID 2776;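 active = compounds whose fluorescence signal differed from control wells by over 3 SD, either direction, in both duplicate plates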). As to conditions: HEK293 TRPC4/MOR, membrane potential dye fluorescence; at 10 µM; hits give high values; channel activated by saturating DAMGO dose.

Test [4] relates to transient receptor potential cation channel C4 (TRPC4), mouse. Put plainly: membrane potential change in TRPC4 cells – cell-based, HEK293 TRPC4/mu-opioid, membrane potential dye, selectivity assay for TRPC6 inhibitor project, confirmation (AID 2777;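 active = rise or fall in signal beyond 3 SD of buffer-only wells in both replicate plates, either sign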;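 also: integrated kinetic ratio of fluorescence range over baseline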). As to conditions: membrane potential fluorescence, at 10 µM.
Test [5] in a line: parental HEK293 depolarization signal interference – cell-based, second counter screen, counter-screen for TRPC6 inhibitor project, confirmation (AID 2779;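 active = membrane potential signal moving either way by over 3 SD of the maximum-effect control, in both duplicate plates, meaning non-specific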). The settings on record: parental HEK293 membrane potential dye fluorescence; at 10 µM; maximal acetylcholine challenge after compound addition. Background: A counterscreen serves to expose hits that act by an unwanted route or on another target.

Test [6] can be described thus: nonspecific voltage dye signal in HEK293 – cell-based, parental HEK293, counter-screen for TRPC6 inhibitor project, confirmation (AID 2780;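 active = membrane potential signal shifting up or down by more than 3 SD of buffer-only wells, on both duplicate plates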;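 also: plate controls were buffer EC0 wells for no effect and acetylcholine ECmax wells for full effect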). The settings on record: parental HEK293 membrane potential dye fluorescence; at 10 µM.
The target in test [7] is Inward rectifier potassium channel 2 (Mus musculus) (UniProt P35561). Description: Kir2.1 potassium current inhibition – cell-based, secondary, automated electrophysiology, Kir2.1 inhibitor project (AID 463252). The settings on record: Kir2.1 cells, automated patch-clamp current inhibition; at 25 µM; hits give high values. Background: The patch-clamp technique gives a direct electrical read-out from membranes.

The target in test [8] is Short transient receptor potential channel 6 (Mus musculus) (UniProt Q61143). Description: mouse TRPC6 channel activators, confirmation, HEK293 cells, membrane potential dye, duplicate (AID 488961;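 active = ratio signal rise beyond 5 SD above unstimulated control wells' mean, seen in both duplicate runs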). The settings on record: HEK293-TRPC6 membrane potential dye fluorescence, FDSS; at 10 µM.
A short description of test [9]: parental CHO-K1 cell activation, no KCNQ2 – FluxOR thallium flux, duplicate, counter-screen for KCNQ2 potentiator project, confirmation (AID 2282;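 active = signal rise of at least 3 SD above the untreated control mean, in both duplicate wells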;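 also: counter screen of KCNQ2 potentiator hits so any rise reflects channel-independent effects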). As to conditions: parental CHO-K1 cells, FluxOR thallium flux fluorescence; at 10 µM; hits give high values; zero = vehicle mean+3SD, 100% = vehicle-minus-blank window.
Test [10] deals with Potassium voltage-gated channel subfamily KQT member 1 (Homo sapiens) (UniProt P51787). Description: KCNQ1 activation in stable CHO cells – cell-based, FluxOR thallium flux, selectivity assay for KCNQ2 potentiator project, confirmation (AID 2283;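 active = fluorescence ratio rise of at least 3 SD of vehicle wells above their mean, in both replicate wells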;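 also: 0% = vehicle mean plus 3 SD and 100% = vehicle minus unstimulated blank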). As to conditions: FluxOR thallium flux fluorescence, at 10 µM, hits give high values, beyond 3SD, as % of vehicle-control signal.
Test [11] addresses Potassium voltage-gated channel subfamily KQT member 2 (Rattus norvegicus) (UniProt O88943). Description: KCNQ2 potassium channel activity enhancers – cell-based, CHO, FluxOR thallium flux, duplicate, confirmation (AID 2287;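 active = fluorescence ratio rising 3 SD or more over the vehicle control mean in both replicates, plus primary screen hit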;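 also: peak minus minimum thallium fluorescence divided by baseline after K/Tl stimulus; 0% = vehicle mean plus 3 SD and 100% = vehicle minus unstimulated blank difference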). The settings on record: CHO-KCNQ2 cells, FluxOR thallium flux fluorescence; at 10 µM; hits give high values.
Test [12] has as its target Inward rectifier potassium channel 2 (Mus musculus) (UniProt P35561). Description: PubChem AID 2345.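 Also: 0% = vehicle mean plus 3 SD and 100% = vehicle minus no-stimulus blank window.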 The settings on record: HEK293 Kir2.1, FluxOR thallium flux fluorescence; at 10 µM; hits give high values.
Test [13] concerns the target Potassium voltage-gated channel subfamily KQT member 2 (Rattus norvegicus) (UniProt O88943). Description: W236L mutant KCNQ2 current enhancers – cell-based, rat KCNQ2 W236L, CHO, automated patch clamp, mechanism study for KCNQ2 potentiator project (AID 2558;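 active = current increase at least 3 SD of the untreated controls above them in both duplicate recordings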). The settings on record: at 25 µM.
A short description of test [14]: nonspecific flux increase, KCNQ1-free cells – parental CHO cells, counter-screen for KCNQ1 potentiator project (AID 493006;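 active = duplicate-averaged activation above buffer control mean plus 5 SD of those controls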;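 also: fluorescence ratio of max minus min over baseline after K+ and Tl+ depolarization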). As to conditions: parental CHO-K1 cells, FluxOR thallium flux, at 10 µM; hits give high values.
Test [15] addresses Potassium voltage-gated channel subfamily KQT member 1 (Homo sapiens) (UniProt P51787). Put plainly: enhancement of KCNQ1 channel thallium flux – FluxOR thallium flux, CHO cells, duplicates, confirmation (AID 493007;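 active = potentiation averaged over duplicate wells exceeding buffer-only control mean by more than 3 SD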;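 also: 0% = buffer-only wells and 100% = R-L3 activator control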). As to conditions: KCNQ1 cell line, FluxOR thallium flux fluorescence, at 10 µM; hits give high values, % of reference activator effect, buffer zero.
Test [16] deals with Potassium voltage-gated channel subfamily KQT member 2 (Rattus norvegicus) (UniProt O88943). Put plainly: KCNQ2 thallium flux enhancement – KCNQ2-CHO-K1 cells, selectivity assay for KCNQ1 potentiator project (AID 493009;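 active = mean duplicate potentiation above the buffer control mean plus 5 SD of buffer wells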;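 also: assay conditions were tuned for KCNQ1 rather than KCNQ2 modulators; signal is max minus min fluorescence divided by baseline after thallium stimulus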). The settings on record: FluxOR thallium flux fluorescence, at 10 µM; hits give high values, scaled: buffer 0, activator control 100.
For test [17], the target named is Potassium voltage-gated channel subfamily KQT member 1 (Homo sapiens) (UniProt P51787). Put plainly: KCNQ1 activators by electrophysiology – IonWorks patch clamp, KCNQ1-CHO cells, orthogonal assay for KCNQ1 potentiator project, confirmation (AID 493184;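 active = current rise at least 3 SD above the untreated control mean in each of two repeat wells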). The settings on record: automated patch clamp current, at 10 µM.
Test [18] can be described thus: nonspecific voltage dye response without TRPC6 – cell-based, parental HEK293, counter-screen for TRPC6 modulator project, confirmation (AID 488924;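 active = membrane potential signal moves up or down beyond 5 SD from buffer-only wells, on both duplicate plates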). As to conditions: parental HEK293, membrane potential dye fluorescence; at 10 µM.
Test [19] can be described thus: membrane potential response modulators in host HEK293 cells – cell-based, second counter-screen, parental HEK293, membrane potential dye, counter-screen for TRPC6 modulator project, confirmation (AID 488926;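 active = membrane potential signal drops by more than 5 SD from the mean control signal, in both duplicate plates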). As to conditions: parental HEK293, membrane potential dye fluorescence, at 10 µM, after compound, maximal acetylcholine stimulation; hits give high values.
Test [20] relates to Transient receptor potential cation channel subfamily C member 4 (mouse). Put plainly: off-target membrane potential effects via mouse TRPC4 – cell-based, HEK293 TRPC4/mu-opioid, membrane potential dye, selectivity assay for TRPC6 modulator project, confirmation (AID 488927;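 active = membrane potential signal moved up or down beyond 5 SD of buffer control wells, in both duplicate plates, actives on both sides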;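 also: plate controls were assay buffer wells for no effect and DAMGO maximal-effect wells for full effect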). The settings on record: membrane potential fluorescence, at 10 µM.

A number with no mark means an inactive call. The list shows a part of the results. Active and inactive are the calls of the source.

Sequence of Potassium voltage-gated channel subfamily KQT member 1 (Homo sapiens) (P51787 whole entry, looked up): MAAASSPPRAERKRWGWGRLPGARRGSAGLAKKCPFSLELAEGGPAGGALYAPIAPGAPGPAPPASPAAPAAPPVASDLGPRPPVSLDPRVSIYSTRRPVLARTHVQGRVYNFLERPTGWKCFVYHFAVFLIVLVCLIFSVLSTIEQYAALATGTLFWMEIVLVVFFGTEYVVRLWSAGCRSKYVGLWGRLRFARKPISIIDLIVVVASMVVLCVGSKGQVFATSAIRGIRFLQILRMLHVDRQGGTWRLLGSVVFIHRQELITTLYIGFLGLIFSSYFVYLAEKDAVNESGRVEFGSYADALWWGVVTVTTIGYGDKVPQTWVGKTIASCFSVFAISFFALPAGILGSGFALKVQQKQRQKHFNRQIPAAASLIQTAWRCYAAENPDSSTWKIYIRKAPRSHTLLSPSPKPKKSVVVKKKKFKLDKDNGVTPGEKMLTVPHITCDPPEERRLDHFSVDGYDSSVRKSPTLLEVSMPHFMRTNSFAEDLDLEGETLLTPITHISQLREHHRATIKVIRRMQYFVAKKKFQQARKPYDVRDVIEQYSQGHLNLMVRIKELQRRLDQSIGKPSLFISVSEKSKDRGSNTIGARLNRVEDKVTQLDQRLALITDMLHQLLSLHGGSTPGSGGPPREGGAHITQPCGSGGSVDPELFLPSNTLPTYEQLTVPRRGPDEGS
Sequence of Inward rectifier potassium channel 2 (Mus musculus) (P35561 whole entry, looked up): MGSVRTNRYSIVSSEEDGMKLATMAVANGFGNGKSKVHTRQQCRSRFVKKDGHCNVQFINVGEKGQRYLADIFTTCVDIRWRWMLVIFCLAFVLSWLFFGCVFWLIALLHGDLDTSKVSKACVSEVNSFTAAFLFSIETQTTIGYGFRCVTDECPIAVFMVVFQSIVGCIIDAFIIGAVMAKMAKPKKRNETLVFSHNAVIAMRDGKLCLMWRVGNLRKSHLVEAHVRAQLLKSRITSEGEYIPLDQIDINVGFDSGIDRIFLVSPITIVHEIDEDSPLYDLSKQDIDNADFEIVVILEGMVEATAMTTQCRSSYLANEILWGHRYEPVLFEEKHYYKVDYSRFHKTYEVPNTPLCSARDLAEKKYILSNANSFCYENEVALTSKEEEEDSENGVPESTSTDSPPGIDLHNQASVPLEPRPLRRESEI
Sequence of Short transient receptor potential channel 6 (Mus musculus) (Q61143 whole entry, looked up): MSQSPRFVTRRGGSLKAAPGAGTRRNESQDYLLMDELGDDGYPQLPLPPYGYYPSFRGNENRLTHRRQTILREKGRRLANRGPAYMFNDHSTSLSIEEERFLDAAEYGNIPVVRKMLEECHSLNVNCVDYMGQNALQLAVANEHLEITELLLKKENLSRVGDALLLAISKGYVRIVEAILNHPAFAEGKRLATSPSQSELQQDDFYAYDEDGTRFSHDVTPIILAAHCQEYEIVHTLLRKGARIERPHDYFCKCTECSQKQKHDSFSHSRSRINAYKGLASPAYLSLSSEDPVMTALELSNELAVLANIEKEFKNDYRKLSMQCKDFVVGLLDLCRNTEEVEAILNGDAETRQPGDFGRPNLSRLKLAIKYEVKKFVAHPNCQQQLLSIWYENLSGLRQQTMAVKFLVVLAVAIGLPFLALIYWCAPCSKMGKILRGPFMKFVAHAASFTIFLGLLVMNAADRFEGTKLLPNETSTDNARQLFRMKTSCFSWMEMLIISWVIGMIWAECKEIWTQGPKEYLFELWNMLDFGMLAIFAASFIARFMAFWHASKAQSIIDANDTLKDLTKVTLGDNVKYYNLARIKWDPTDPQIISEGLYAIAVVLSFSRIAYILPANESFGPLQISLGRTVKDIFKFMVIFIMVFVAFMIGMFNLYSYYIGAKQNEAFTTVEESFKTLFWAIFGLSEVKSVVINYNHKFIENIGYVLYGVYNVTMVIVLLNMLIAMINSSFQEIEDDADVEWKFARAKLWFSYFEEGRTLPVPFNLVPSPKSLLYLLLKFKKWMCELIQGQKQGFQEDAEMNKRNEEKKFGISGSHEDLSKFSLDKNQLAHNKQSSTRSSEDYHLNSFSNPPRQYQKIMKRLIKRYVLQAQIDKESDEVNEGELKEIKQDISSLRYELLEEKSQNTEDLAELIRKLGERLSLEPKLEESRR
Sequence of Voltage-gated inwardly rectifying potassium channel KCNH2 (Homo sapiens) (Q12809 whole entry, looked up): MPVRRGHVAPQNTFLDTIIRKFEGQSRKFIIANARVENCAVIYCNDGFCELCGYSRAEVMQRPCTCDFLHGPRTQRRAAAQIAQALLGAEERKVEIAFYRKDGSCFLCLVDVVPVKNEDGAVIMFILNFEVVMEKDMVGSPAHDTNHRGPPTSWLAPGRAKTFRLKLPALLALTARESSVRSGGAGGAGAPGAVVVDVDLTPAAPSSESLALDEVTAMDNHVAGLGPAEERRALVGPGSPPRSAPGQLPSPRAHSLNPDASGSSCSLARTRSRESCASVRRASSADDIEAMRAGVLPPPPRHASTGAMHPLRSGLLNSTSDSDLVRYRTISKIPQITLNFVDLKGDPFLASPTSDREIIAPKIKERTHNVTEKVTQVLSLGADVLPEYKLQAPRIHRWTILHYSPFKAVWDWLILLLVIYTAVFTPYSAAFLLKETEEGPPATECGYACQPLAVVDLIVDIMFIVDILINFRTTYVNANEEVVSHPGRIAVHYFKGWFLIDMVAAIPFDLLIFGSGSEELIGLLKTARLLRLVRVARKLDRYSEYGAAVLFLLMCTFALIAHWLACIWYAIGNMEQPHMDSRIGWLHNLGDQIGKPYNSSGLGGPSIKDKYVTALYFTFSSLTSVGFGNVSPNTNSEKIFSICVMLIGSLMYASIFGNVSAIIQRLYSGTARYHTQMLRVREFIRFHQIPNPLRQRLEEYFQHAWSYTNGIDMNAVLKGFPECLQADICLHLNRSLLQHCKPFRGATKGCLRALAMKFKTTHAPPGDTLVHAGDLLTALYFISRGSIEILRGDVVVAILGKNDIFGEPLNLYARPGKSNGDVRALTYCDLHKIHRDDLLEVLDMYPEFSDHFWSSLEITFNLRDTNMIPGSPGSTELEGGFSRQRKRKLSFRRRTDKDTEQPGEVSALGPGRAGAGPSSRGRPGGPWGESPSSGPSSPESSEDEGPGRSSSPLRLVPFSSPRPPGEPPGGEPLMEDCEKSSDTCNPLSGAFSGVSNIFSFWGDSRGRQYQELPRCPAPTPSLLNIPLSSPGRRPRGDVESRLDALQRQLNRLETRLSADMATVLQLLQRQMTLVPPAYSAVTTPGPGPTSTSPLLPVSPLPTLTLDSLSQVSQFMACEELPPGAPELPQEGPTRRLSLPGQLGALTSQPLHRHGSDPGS
Sequence of Short transient receptor potential channel 4 (Mus musculus) (Q9QUQ5 whole entry, looked up): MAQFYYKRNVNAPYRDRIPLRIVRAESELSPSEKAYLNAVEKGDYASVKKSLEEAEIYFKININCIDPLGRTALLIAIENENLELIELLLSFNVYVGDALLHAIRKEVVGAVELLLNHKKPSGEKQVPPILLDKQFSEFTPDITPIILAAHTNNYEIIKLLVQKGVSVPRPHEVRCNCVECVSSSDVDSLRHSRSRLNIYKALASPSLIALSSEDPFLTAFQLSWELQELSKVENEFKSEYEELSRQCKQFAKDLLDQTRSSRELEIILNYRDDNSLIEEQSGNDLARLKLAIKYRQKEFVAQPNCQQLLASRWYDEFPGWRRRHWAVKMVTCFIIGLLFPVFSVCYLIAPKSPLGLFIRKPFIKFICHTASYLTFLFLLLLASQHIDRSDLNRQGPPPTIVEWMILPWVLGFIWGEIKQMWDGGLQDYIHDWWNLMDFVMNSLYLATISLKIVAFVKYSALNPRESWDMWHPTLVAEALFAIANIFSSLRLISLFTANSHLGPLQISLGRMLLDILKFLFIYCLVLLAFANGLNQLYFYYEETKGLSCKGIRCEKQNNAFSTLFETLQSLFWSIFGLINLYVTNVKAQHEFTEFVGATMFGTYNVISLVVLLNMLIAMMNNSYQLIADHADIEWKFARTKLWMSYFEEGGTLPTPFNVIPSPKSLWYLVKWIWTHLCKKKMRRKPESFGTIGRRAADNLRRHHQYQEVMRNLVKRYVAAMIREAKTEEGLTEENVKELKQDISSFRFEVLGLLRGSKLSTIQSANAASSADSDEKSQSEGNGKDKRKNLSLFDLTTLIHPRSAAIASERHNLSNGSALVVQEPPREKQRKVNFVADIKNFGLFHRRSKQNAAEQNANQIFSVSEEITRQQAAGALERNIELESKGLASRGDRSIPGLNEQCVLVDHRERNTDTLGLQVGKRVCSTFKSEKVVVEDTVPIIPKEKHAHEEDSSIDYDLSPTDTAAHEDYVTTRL

As to `CCOc1cccc(=NC2CCCCC2)c2c(C)[nH]c(C)c12`, the inhibition – broadly, the relative decrease from the control value, in per cent – in [1] was 74% (active); in [2], 48% (active); in test [3], 56% (active); in test [7], 13.9% (active). Besides, the activity change, negative = inhibition in test [4] is -8.98% (active). Also, the signal change vs control in test [5] was -3.5% (active). Moreover, the membrane potential signal change in [6] is -146% (active). The outcome in [8] was inactive.

Consider `COc1cc(-n2c(=S)[nH]c3ccc(C)cc3c2=O)c(Cl)cc1Cl`, for which the activity increase over 3SD of controls in test [9] is 2.8% (active). In addition, the activation over 3SD threshold in [10] was -13.6%. Besides, in test [11], the potentiation, less the hit threshold is 1.9% (active). Besides, in test [12], the activity over 3SD threshold was -22.9%. Moreover, the result in test [13] and in test [17] was inactive. In test [14], the activation is 182% (active). Also, the results for the potentiation in [15] and in test [16] were 22.5% (active) and 153% (active), respectively.

Regarding `CC1(C)Cc2c(C#N)c(N3CCNCC3)nc(-c3ccco3)c2CS1`, the outcome in [18], in [19] and in [8] was inactive. Besides, the percent change from control (negative = decrease, positive = increase) in test [20] was -14.5% (active).

As to `Cc1ccc(C[n+]2c(-c3ccc(C)cc3)cc(-c3ccc(C)cc3)cc2-c2ccc(C)cc2)cc1`, the activation in test [14] was 142% (active). In addition, the figures for the potentiation in test [15] and in test [16] were 124% (active) and 185% (active), respectively. Moreover, in test [17], the outcome was inactive.
